# Source: PubChem BioAssay (National Center for Advancing Translational Sciences (NCATS))
# CBFb RUNX1 block – inhibitors of human CBF-beta and RUNX1 interaction. AID 1477. 230,000 tested, under 10 active. Potency, µM (doses to about 59.8 µM), for inactives: at the highest dose activity, negative = inhibition, hits mostly inhibitors. AlphaScreen CBFb-His/RUNX1-biotin binding, biochemical. Q01196+Q13951; also: % of control where 0% means no effect
#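 Room-temperature protein-protein interaction test with 30 nM each of His-tagged CBF-beta and biotinylated RUNX1, 15 min with compound, then 90 min with nickel plus streptavidin beads. Signal read in AlphaScreen mode.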
# TRHR enhancer-1 – TRH receptor (human) allosteric enhancement; 360,000 compounds, 0.66% hits; TRHR cells, fluo-8 calcium fluorescence, EC20 TRH enhancement; P34981; enhancement, % at 2 µM; in the data active = enhancement above about 30%; also: 0% is about no effect
#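 Enhancer read-out: after compound pinning and an initial kinetic agonist-mode read, an EC20 of TRH (10 nM final) was injected and fluo-8 calcium signal (Ex 480/Em 530) followed at 1 s/cycle for 100 cycles in TRHR-expressing cells.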
# Epigenetic reg – epigenetic control regulation, reporter derepression; murine LDR cells, GFP reporter derepression, 30 h; Potency, µM (highest dose often 53.9 µM), inactives show top-dose GFP activation, most hits filed as activators; 280,000 compounds, 0.2% hits; AID 1865; also: potency is read from the fitted curve at half-maximal effect; % of control where 0% means no effect; nearly all actives have a fitted effect of over 60% in size
#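 Murine LDR cells bearing a silenced CMV-driven GFP reporter were exposed to compound for 30 h at 37 C. After PBS washes, GFP-positive cells (20-120 um objects) counted by laser-scanning microplate cytometry.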
# IL-2 act – activates IL-2 in a cell-based reporter assay; IL-2 activation reporter assay, cell-based qHTS; stimulated with anti-CD3/CD4/CD28 beads; in transgenic mouse T cells; activation, % (series mostly up to about 46 µM); 360,000 compounds, 0.065% hits; AID 652025; in the data active = activation above about 50%; inconclusive = mostly about 30% to 49%; also: 0% is about no effect
#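 Readout: EGFP and DsRed signals by fluorescent plate cytometry. Unstimulated transgenic mouse T cells received compound 60 min before antibody-bead stimulation, then incubated 18 h at 37 degrees C.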
# MBNL1 CUG block – blocks human MBNL1 binding to CUG repeat RNA. Q9NR56. TR-FRET MBNL1-His/biotin-(CUG)12 binding, 665/545 ratio. Potency, µM (highest dose often 57.5 µM), without a hit: top-dose activity change, negative = inhibition, hits mostly inhibitors. 280,000 compounds, 0.036% hits; active = well fitted inhibition curve with a large enough effect in the signal ratio, with a control signal flat, not every such curve was filed as active; inconclusive = small, poorly fitted or top-dose-only effect, or effect the other way, or a change in a side signal; inactive = no such curve, though single readings can be large or run the other way; the % refers to the signal ratio; also: potency is read from the fitted curve at half-maximal effect; % is scaled to controls: 0 for no effect and ±100 for the full control effect
# Target sequence (Q9NR56 whole entry, looked up): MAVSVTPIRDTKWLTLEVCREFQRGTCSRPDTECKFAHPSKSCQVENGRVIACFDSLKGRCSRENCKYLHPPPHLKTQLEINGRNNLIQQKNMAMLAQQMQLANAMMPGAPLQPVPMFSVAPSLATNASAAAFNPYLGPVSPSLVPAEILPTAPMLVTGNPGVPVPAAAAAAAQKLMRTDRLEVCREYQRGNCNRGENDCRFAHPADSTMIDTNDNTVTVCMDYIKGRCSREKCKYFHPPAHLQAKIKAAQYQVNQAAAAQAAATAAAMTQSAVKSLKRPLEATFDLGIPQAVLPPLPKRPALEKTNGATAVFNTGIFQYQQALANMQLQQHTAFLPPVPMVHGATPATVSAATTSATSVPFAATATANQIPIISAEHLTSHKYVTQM
#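 Compounds (final 92 nM to 58 uM) are added to His-tagged MBNL1 and biotin-(CUG)12, then terbium anti-His antibody and streptavidin-XL665 (5 nM final). After 60 min at room temperature, the 665/545 nm ratio is read.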
# TRHR agonist-1 – activates the human TRH receptor; 360,000 compounds, 0.18% hits; P34981; TRHR cells, calcium flux fluo-8, FDSS agonist mode; activation, % at 2 µM; in the data active = activation above about 30%; also: 0% is about no effect
#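 In this calcium-flux screen, cells bearing human TRHR are dye-loaded with fluo-8, baselined for 10 cycles, then exposed to library compounds; positive kinetic calcium responses during the agonist phase mark hits, with TRH as control.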
# TRHR enhancer-2 – confirmation of human TRH receptor allosteric enhancers; shares compounds with TRHR enhancer-1; activity change, negative = inhibition, % at 46.1 µM; TRH receptor cell assay, enhancer confirmation qHTS; 970 tested, under 10 active;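 also: compound effect scored on response to added TRH at EC20 of 10 nM; 0% is about no effect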
# TRHR agonist-2 – confirmation of human TRH receptor agonists; shares compounds with TRHR enhancer-1; TRHR-expressing cells, agonist activation read-out; Potency, µM (doses to about 46.1 µM), without a hit: at the highest dose activation, actives largely listed as activators; 970 compounds, 8% hits; AID 493078; also: potency is read from the fitted curve at half-maximal effect; 0% is about no effect; nearly all actives have a fitted effect of over 75% in size
# An asterisk follows results filed as active; ? = inconclusive; . = no result shown. Hits are enriched below; roughly 0.88% of the tested compounds scored in any of these assays. Unless noted, calls follow the shape of the dose curve; as a rule, active = well fitted curve in the direction sought with a large enough effect; inconclusive = small, poorly fitted or top-dose-only effect, or another doubt; inactive = no such curve, though single readings can be large; an effect the other way counts as inactive or inconclusive.
SMILES,CBFb RUNX1 block,TRHR enhancer-1,Epigenetic reg,IL-2 act,MBNL1 CUG block,TRHR agonist-1,TRHR enhancer-2,TRHR agonist-2
CCOC(=O)c1c(NC(=O)/C=C/c2ccc(Cl)cc2)sc2c1CCC(C)C2 (stereo unspecified),.,-6,-2%,.,.,0,.,.
CCN1C(=O)c2ccccc2S(=O)(=O)c2ccc(C(=O)NC(C)C)cc21,.,53*,.,-1,-4%,1,-3,0%
Cc1ccccc1CN1C(=O)c2ccccc2Sc2ccc(C(=O)NC3CCCC3)cc21,.,1,4%,.,.,1,.,.
CCn1c(N)nc2c1c(=O)n(C)c(=O)n2C,7%,44*,0%,5,-7%,1,2,-1%
Cn1c(SCC(=O)NCc2ccco2)nnc1-c1ccc(S(=O)(=O)N2CCOCC2)cc1,2%,47*,1%,1,-1%,0,-3,-1%
Nc1c(C(=O)Nc2ccccc2)sc2nc3c(cc12)CN(Cc1ccccc1)CC3,.,13,6%,.,.,0,.,.
Cn1c(O)c(N=N/C(=N/c2ccccn2)c2ccccn2)c2cc(Br)ccc21,.,.,-2%,.,.,.,.,.
COc1nc(-c2ccccc2)ccc1-c1noc(-c2cccnc2)n1,5%,46*,-1%,3,136%,-2,13,7%
O=C(c1ccc2c(c1)CCN2S(=O)(=O)c1ccc(Cl)cc1)N1CCN(c2ccccc2F)CC1,.,-2,2%,.,.,0,.,.
COc1cc(CNCc2ccccn2)ccc1OCC(=O)NC1CCCCC1,-1%,45*,-1%,-4,-6%,-1,1,-1%
Cc1nnc(NC(=O)CSc2nnc(Cc3cccn3C)n2-c2cccc(C)c2C)s1,-10%,-3,0%,.,-3%,-1,.,.
CSC1=NSC2=NC(=O)/C(=C\c3ccc(OC(=O)c4ccco4)cc3)C(=N)N12,.,1,.,6,7%,0,.,.
CNS(=O)(=O)c1cc(-c2nn3c(C)nnc3c3ccccc23)ccc1C,.,-7,-2%,.,.,1,.,.
O=C(Nc1cccc2ncccc12)c1ccc(Cl)cc1,.,60*,.,-1,-2%,0,2,0%
O=c1ccc(-c2nc3ccccc3n2Cc2ccc(Cl)cc2)c[nH]1,.,49*,.,-5,-3%,1,-7,1%
O=C(Cc1ccccc1)N1CCN(c2ccccc2F)CC1,.,48*,.,0,-1%,-1,-5,2%
NC(C(=O)O)c1cccc(O)c1 (stereo unspecified),-5%,.,1%,.,.,.,.,.
Cc1ccc2[nH]c(CCN(C)C)c(CC#N)c2c1,2%,66*,0%,-2,10%,0,-6,?
COc1cc(/C=C(/C#N)C(=O)NC(C)c2ccccc2)cc(OC)c1O (stereo unspecified),.,0,.,3,?,118*,8,21µM*
COc1cc(C(=O)Nc2cccc(-c3cn4cccnc4n3)c2)cc(OC)c1OC,4%,63*,10%,-1,?,0,10,0%
Cc1ccccc1NS(=O)(=O)c1ccc2c3c(cccc13)C(=O)N2C,.,61*,.,-1,?,-1,-9,0%
Cc1c(Cc2ccccc2)c(=O)n2c([nH]c3ccccc32)c1C#N,8%,-5,6%,-2,-1%,2,.,.
Cc1ccc(NC(=O)CSCC(=O)NCc2ccco2)cc1,.,46*,.,0,.,0,2,1%
CCN(CC)S(=O)(=O)c1cccc(C(=O)N/N=C(\C)c2ccc(O)cc2O)c1,-17%,-3,-3%,1,3%,25,3,?
O=C(NCC(c1ccco1)N1CCc2ccccc21)C(=O)Nc1ccccc1F (stereo unspecified),.,7,.,-4,.,0,.,.
CCN(C(=O)CN(C)S(=O)(=O)c1ccc2c(c1)n(C)c(=O)c(=O)n2C)c1cccc(C)c1,.,0,-2%,.,.,-1,.,.
